High-throughput results (PubChem BioAssay)
A selection: hits, their analogues and other compounds. The true share with any hit is near 21%.
DT40 TDP1 no CPT = qHTS for Inhibitors of human tyrosyl-DNA phosphodiesterase 1 (TDP1): qHTS in cells in absence of CPT. AID 686978, 2013. DT40 Tdp1-/- hTDP1 cells, no CPT, ATP luminescence, 48 h. 420,000 compounds, 15% hits. Potency, µM (titrated, usually from 46.2 µM), without a hit: top-dose activity change, negative = growth inhibition, hits mostly inhibitors; also: potency is read from the fitted curve at half-maximal effect; nearly all actives have a fitted effect of over 55% in size
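No-CPT arm: Tdp1-/-;hTDP1 DT40 cells (400/well) plus compounds, incubated ≥48 hr at 37 °C. Readout CellTiter-Glo luminescence.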
RORg inh = blocks mouse ROR gamma transcriptional activity | P51450 | Drosophila S2 Gal4-RORgamma UAS-luciferase reporter, 20 h | Potency, µM (doses to about 53.6 µM), inactives show top-dose activity change, negative = inhibition, most hits filed as inhibitors | 310,000 compounds, 5.4% hits; also: potency is read from the fitted curve at half-maximal effect; nearly all actives have a fitted effect of over 60% in size
Target sequence (P51450 whole entry, looked up, the tested form may be a part): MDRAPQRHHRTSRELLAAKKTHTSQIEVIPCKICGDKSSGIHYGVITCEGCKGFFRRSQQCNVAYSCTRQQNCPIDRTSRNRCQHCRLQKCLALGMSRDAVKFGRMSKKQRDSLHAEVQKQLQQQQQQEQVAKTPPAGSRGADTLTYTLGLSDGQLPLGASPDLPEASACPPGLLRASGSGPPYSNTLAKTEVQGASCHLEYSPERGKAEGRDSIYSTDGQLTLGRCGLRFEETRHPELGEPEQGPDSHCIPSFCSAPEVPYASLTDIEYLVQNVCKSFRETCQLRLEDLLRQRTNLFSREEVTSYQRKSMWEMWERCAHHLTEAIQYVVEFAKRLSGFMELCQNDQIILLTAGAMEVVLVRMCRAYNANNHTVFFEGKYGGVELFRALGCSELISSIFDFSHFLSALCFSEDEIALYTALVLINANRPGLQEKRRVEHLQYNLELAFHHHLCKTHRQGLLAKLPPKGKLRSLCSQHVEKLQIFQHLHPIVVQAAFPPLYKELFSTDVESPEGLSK
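A Gal4/UAS one-hybrid system in insect cells: metallothionein-promoter Gal4–ROR gamma fusion plus Photinus luciferase reporter. Copper sulfate 700 uM final, 20 hr ambient incubation, luminescent detection after 10 min with reagent.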
Gal4-VP16 FLuc = inhibits Gal4-VP16 luciferase reporter, ROR gamma counter-screen; Drosophila S2 Gal4-VP16 UAS-luciferase, luminescence, 20 h; Potency, µM (doses to about 53.6 µM), for inactives: at the top dose activity, negative = inhibition, hits mostly inhibitors; 310,000 compounds, 3.5% hits; AID 2546;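 also: Gal4-VP16 expression switched on by copper sulfate through the metallothionein promoter; potency is read from the fitted curve at half-maximal effect; nearly all actives have a fitted effect of over 50% in size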
ELG1 DNA repair = ELG1-dependent DNA repair inhibition. HEK293T ELG1-luciferase reporter, luminescence, 16 h; DNA damage induced by 5-fluorouridine. AID 504467. Potency, µM (highest dose often 46.1 µM), for the others: top-dose activity change, negative = inhibition, hits mostly inhibitors. 330,000 compounds, 2.3% hits; also: potency is read from the fitted curve at half-maximal effect; nearly all actives have a fitted effect of over 55% in size
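Overnight (16 hr) co-exposure of 2,000 cells/well to 5-fluorouridine and compound at 37 °C preceded detection. Luciferase was quantified via ONE-Glo luminescence; loss of signal denotes inhibition.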
TDP1 cell CPT = growth inhibition of DT40 Tdp1-/-;hTDP1 cells with camptothecin (screen for TDP1 inhibitors) | chicken DT40 Tdp1-/-;hTDP1 cells + 20 nM CPT, ATP luminescence, 48 h | Potency, µM (top dose mostly 46.2 µM), for the others: at the top dose activity change, negative = growth inhibition, actives largely listed as inhibitors | 420,000 compounds, 12% hits | AID 686979; also: potency is read from the fitted curve at half-maximal effect; nearly all actives have a fitted effect of over 55% in size
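Chicken DT40 Tdp1-/- cells stably complemented with human TDP1 were seeded at 400 cells/well in medium containing 20 nM camptothecin, exposed to pin-transferred compounds, and grown at 37 °C for at least 48 hr. Viability was read as ATP luminescence.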
IL1B secr inh = inhibitors of inflammasome signaling (IL-1 beta secretion); 360,000 compounds, 4.7% hits; THP-1 LPS/ATP IL-1B secretion, AlphaLISA, 16 h; hits give low values; activity change, % at 57.5 µM; in the data active = activity change below about -50%; inconclusive = mostly about -30% to -49%
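Secreted IL-1B measured by AlphaLISA bead assay after 16 h compound exposure of THP-1 cells; compounds (final up to 57.5 uM) added 1 h before LPS (250 ng/mL) and ATP (1.25 mM) stimulation; lower signal means less secretion.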
* hit, by the source's call; i = inactive; ? = inconclusive; nt = not tested or not shown; [ ] = dose if it differs, or a comment. Unless noted, calls follow the shape of the dose curve; as a rule, active = well fitted curve in the direction sought with a large enough effect; inconclusive = small, poorly fitted or top-dose-only effect, or another doubt; inactive = no such curve, though single readings can be large; an effect the other way counts as inactive or inconclusive. % is scaled to controls: 0 for no effect and ±100 for the full control effect.

SMILES | DT40 TDP1 no CPT | RORg inh | Gal4-VP16 FLuc | ELG1 DNA repair | TDP1 cell CPT | IL1B secr inh
O=C(c1ccc(F)c(S(=O)(=O)N2CCOCC2)c1)N1CCc2ccccc21 | ? | ? | 11% | 2% | ? | i
CCn1c(C)nc2cc(C(=O)OC(C(F)(F)C(F)F)C(F)(F)C(F)F)ccc21 | 18µM* | 7.1µM* | 7.1µM* | ? | ? | 2
CCOC(=O)CSC1=Nc2ccccc2C2=NC(CC(=O)NCc3cccs3)C(=O)N12 (stereo not drawn) | -16% | 10% | 8% | 5% | -1% | 30
Cc1ccc(NC(=O)c2c(C)noc2C)cc1S(=O)(=O)N1CCOCC1 | -4% | nt | nt | -4% | -23% | 27
CNC(=O)/C(C#N)=C/c1c(N2CCCCCC2)nc2c(C)cccn2c1=O | -17% | 6% | -12% | 8% | ? | -3
Cc1cc(NC(=O)COc2ccc3oc4ccccc4c3c2)no1 | 21µM* | -3% | -5% | 12% | ? | 23
Cc1onc(-c2ccccc2)c1C(=O)OCC(=O)N(C)c1c(N)n(Cc2ccccc2)c(=O)[nH]c1=O | -1% | nt | nt | 5% | -19% | -1
Oc1cc(-c2ccncc2)cc2cccnc12 | nt | nt | nt | 16µM* | nt | nt
Cc1cc(C)cc(N(CC(=O)Nc2ccccc2-c2ccccc2)S(=O)(=O)c2ccccc2)c1 | ? | -2% | -9% | -10% | -28% | 11
CC1(C)OC(=O)C2=C(C[C@@H](C3CCCC3)O[C@H]2c2ccc(Cl)cc2)O1 | ? | nt | nt | nt | ? | 17
COC(=O)c1cc(=O)n(CCc2ccccc2F)c(=Nc2ccc(F)c(Cl)c2)s1 | 8.2µM* | ? | ? | ? | 15µM* | -101*
O=C(CCc1ccccc1)NC(NC(=S)Nc1ccc(Br)cc1)C(Cl)(Cl)Cl (stereo not drawn) | 23µM* | ? | 4.5µM* | ? | 23µM* | -2
CCOc1ccc(NC(=O)CSc2nc3c(oc4ccccc43)c(=O)n2-c2cc(C)cc(C)c2)cc1 | 2% | nt | nt | nt | -2% | nt
CCOc1ccc(CC(=O)NC2CC(=O)N(c3ccc4c(c3)OCCO4)C2)cc1 (stereo not drawn) | 5% | nt | nt | nt | 5% | nt
CC(C)C(=O)N1CCN(c2c(Cl)cccc2[N+](=O)[O-])CC1 | ? | -3% | 7% | -24% | -2% | 0
CCC1NC(C(=O)O)Cc2c1[nH]c1ccccc21 (stereo not drawn) | 9.2µM* | nt | nt | -13% | 7.3µM* | 9
CCOC(=O)N1CCC(NC(=O)CS(=O)Cc2nc(-c3ccc(Cl)cc3)oc2C)CC1 (stereo not drawn) | 15µM* | 22% | 7% | ? | ? | 5
Cc1cc(C)n2nc(SCC(=O)N(CCC#N)c3ccccc3F)nc2n1 | 7% | nt | nt | 9% | 5% | 32
COc1ccc2oc(C(=O)Nc3nccs3)c(C)c2c1 | -20% | nt | nt | ? | -5% | 6
O=c1cc(CSc2nnc(Nc3ccccc3F)s2)nc2sccn12 | 23µM* | 19% | -13% | -12% | ? | -9
C[C@H](CO)N1C[C@H](C)[C@@H](CN(C)Cc2ccc3c(c2)OCO3)Oc2c(NC(=O)Cc3ccccc3)cccc2C1=O | 21µM* | nt | nt | ? | 23µM* | -18
Cc1c(C(=O)Nc2ccccc2)sc2nc(-c3ccccc3)cn12 | ? | 34% | 1% | ? | 18µM* | ?
CC(NC(=O)C1CCN(c2nnc(N3CCCC3=O)s2)CC1)c1ccccc1 (stereo not drawn) | -10% | 17% | 5% | -11% | -22% | 18
Cc1nn(CC(=O)NC2CCCCC2)c(C)c1[N+](=O)[O-] | -11% | nt | nt | nt | 3% | -7
COCCCNCCOCCOc1ccccc1-c1ccccc1 | ? | -11% | -9% | 7% | ? | -22
SMILES | DT40 TDP1 no CPT | RORg inh | Gal4-VP16 FLuc | ELG1 DNA repair | TDP1 cell CPT | IL1B secr inh
CC(C)N(c1ccc(C=O)cc1)C(C)C | -2% | nt | nt | nt | -29% | nt
COCC(=O)Nc1cc(C(=O)N2CCc3ccccc3C2)c2c(c1)nc(-c1ccncc1)n2C | -12% | nt | nt | nt | 2%[9.04 µM] | nt
O=C(CN1C(=O)c2ccccc2S1(=O)=O)c1ccc2c(c1)OCCO2 | -6% | 0.025µM* | 0.56µM* | ? | -14% | -16
CCc1ccc(NC(=O)CSc2nnc(CNC(=O)c3cccs3)o2)cc1 | 24% | -7% | 8% | 0% | -3% | 39
CCOC(=O)N1CCN(C(=O)c2ccc(-n3c(C)ccc3C)cc2)CC1 | 15µM* | 22% | 1% | -1% | ? | ?
O=C1OC(c2ccc(Cl)cc2)/C(=C(/O)c2ccccc2)C1=O (stereo not drawn) | 0% | 36% | 5% | ? | 16% | -11
CCOC(=O)C1CCN(S(=O)(=O)c2ccc(OCC(=O)OC)cc2)CC1 | 1% | -24% | -5% | 6% | -7% | -53*
CCOC(CCn1c(SCc2ccc([N+](=O)[O-])cc2)nc2ccccc2c1=O)OCC | 13µM* | -44% | ? | 15µM* | 15µM* | ?
Cc1ccc2nc(-c3ccccc3O)c(Nc3ccc4c(c3)OCCO4)n2c1 | ? | 18µM* | -23% | -24% | -25% | 10
Cc1cc(C(C)(C)C)cc(C)c1CCNC(=O)c1c(C)noc1C | 26µM* | nt | nt | 15% | 29µM* | -5
